Where “and” joins values, the source holds several entries; their conditions need not be identical. Equal entries are not always repeated. In all, about 5,500 compounds went through this assay and about 2,000 (36%) were called active. Not shown: some 18% with an inconclusive outcome. No stated cut-off is given here; in the data, active means normalized growth mostly below about 0.91 (no sharp cut-off); inconclusive means no clear call, values can overlap the other calls; inactive means mostly above about 0.92. The list shows a part of the results.
Assay: chemical genetic growth profiling, strain panel (AID 1159580);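 further: tested at 20 µM; growth read once vehicle control cultures reached saturation at 30 °C; 1 = growth at the plate median or of vehicle wells; lower values mean less growth of the strain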
Settings: growth OD

Measured: normalized growth

CC(CCc1ccccc1)NC(C)C(O)c1ccc(O)cc1 (stereo not given)
inactive: S. cerevisiae deletion strains, locus YJR075W, strain HOC1, hits give low values 1.01 | S. cerevisiae deletion strains, locus YKL009W, strain mrt4, hits give low values 0.988 | S. cerevisiae deletion strains, locus YKL068W, hits give low values 0.987 | S. cerevisiae deletion strains, locus YKL085W, strain MDH1 (second series), hits give low values 0.997 | S. cerevisiae deletion strains, locus YKL085W, strain MDH1, hits give low values 0.997 | S. cerevisiae deletion strains, locus YKL160W, strain elf1, hits give low values 1 | S. cerevisiae deletion strains, locus YKL190W, strain CNB1, hits give low values 0.99 | S. cerevisiae deletion strains, locus YKR001C, strain vps1, hits give low values 0.97 | S. cerevisiae deletion strains, locus YKR026C, strain gcn3, hits give low values 1 | S. cerevisiae deletion strains, locus YKR091W, strain srl3, hits give low values 1 | S. cerevisiae deletion strains, locus YLL001W, strain dnm1, hits give low values 1.01 | S. cerevisiae deletion strains, locus YLL026W, hits give low values 1 | S. cerevisiae deletion strains, locus YLL041C, strain sdh2, hits give low values 0.999 | S. cerevisiae deletion strains, locus YLR027C, strain aat2, hits give low values 0.994 | S. cerevisiae deletion strains, locus YLR039C, strain RIC1, hits give low values 1.01 | S. cerevisiae deletion strains, locus YLR058C, strain SHM2, hits give low values 0.976 | S. cerevisiae deletion strains, locus YLR102C, strain apc9, hits give low values 0.99 | S. cerevisiae deletion strains, locus YLR113W, strain HOG1, hits give low values 0.995 | S. cerevisiae deletion strains, locus YLR221C, strain rsa3, hits give low values 1.02 | S. cerevisiae deletion strains, locus YLR258W, strain gsy2, hits give low values 1 | S. cerevisiae deletion strains, locus YLR262C, strain YPT6 (second series), hits give low values 0.96 | S. cerevisiae deletion strains, locus YLR262C, strain YPT6, hits give low values 0.99 | S. cerevisiae deletion strains, locus YLR268W, strain sec22, hits give low values 1.04 | S. cerevisiae deletion strains, locus YLR320W, strain mms22, hits give low values 1.02 | S. cerevisiae deletion strains, locus YLR330W, strain CHS5, hits give low values 0.997 | S. cerevisiae deletion strains, locus YLR342W, strain FKS1 (second series), hits give low values 1.01 | S. cerevisiae deletion strains, locus YLR342W, strain FKS1, hits give low values 1 | S. cerevisiae deletion strains, locus YLR357W, strain rsc2, hits give low values 0.983 | S. cerevisiae deletion strains, locus YLR370C, strain arc18, hits give low values 1 | S. cerevisiae deletion strains, locus YLR371W, strain rom2, hits give low values 0.974 | S. cerevisiae deletion strains, locus YLR384C, strain iki3, hits give low values 1.01 | S. cerevisiae deletion strains, locus YLR418C, strain cdc73, hits give low values 0.997 | S. cerevisiae deletion strains, locus YML016C, strain PPZ1, hits give low values 0.993 | S. cerevisiae deletion strains, locus YML032C, strain rad52, hits give low values 1 | S. cerevisiae deletion strains, locus YML120C, strain ndi1, hits give low values 1.01 | S. cerevisiae deletion strains, locus YML124C, strain tub3, hits give low values 0.982 | S. cerevisiae deletion strains, locus YMR058W, strain fet3, hits give low values 0.998 | S. cerevisiae deletion strains, locus YMR078C, strain ctf18, hits give low values 0.987 | S. cerevisiae deletion strains, locus YMR125W, strain sto1, hits give low values 1.01 | S. cerevisiae deletion strains, locus YMR129W, hits give low values 0.984 | S. cerevisiae deletion strains, locus YMR205C, strain PFK2, hits give low values 1.02 | S. cerevisiae deletion strains, locus YMR223W, strain ubp8, hits give low values 0.989 | S. cerevisiae deletion strains, locus YMR231W, strain pep5, hits give low values 1 | S. cerevisiae deletion strains, locus YMR263W, strain SAP30, hits give low values 1.01 | S. cerevisiae deletion strains, locus YMR307W, strain GAS1, hits give low values 1.05 | S. cerevisiae deletion strains, locus YNL067W, strain RPL9B, hits give low values 0.995 | S. cerevisiae deletion strains, locus YNL071W, strain lat1, hits give low values 0.999 | S. cerevisiae deletion strains, locus YNL128W, strain TEP1, hits give low values 1.01 | S. cerevisiae deletion strains, locus YNL153C, strain GIM3, hits give low values 1 | S. cerevisiae deletion strains, locus YNL175C, strain NOP13, hits give low values 1.01 | S. cerevisiae deletion strains, locus YNL183C, strain NPR1, hits give low values 0.944 | S. cerevisiae deletion strains, locus YNL197C, strain WHI3, hits give low values 1.01 | S. cerevisiae deletion strains, locus YNL209W, strain ssb2, hits give low values 1 | S. cerevisiae deletion strains, locus YNL224C, strain SQS1, hits give low values 1.01 | S. cerevisiae deletion strains, locus YNL233W, strain BNI4, hits give low values 0.992 | S. cerevisiae deletion strains, locus YNL248C, strain rpa49, hits give low values 0.991 | S. cerevisiae deletion strains, locus YNL250W, strain rad50, hits give low values 0.986 | S. cerevisiae deletion strains, locus YNL271C, strain bni1, hits give low values 0.994 | S. cerevisiae deletion strains, locus YNL298W, strain CLA4, hits give low values 1.01 | S. cerevisiae deletion strains, locus YNL307C, strain MCK1, hits give low values 0.987 | S. cerevisiae deletion strains, locus YNL322C, strain KRE1 (second series), hits give low values 1.01 | S. cerevisiae deletion strains, locus YNL322C, strain KRE1, hits give low values 0.994 and 0.998 | S. cerevisiae deletion strains, locus YNR049C, strain mso1, hits give low values 1 | S. cerevisiae deletion strains, locus YNR052C, strain pop2, hits give low values 1 | S. cerevisiae deletion strains, locus YOL006C, strain TOP1, hits give low values 0.948 | S. cerevisiae deletion strains, locus YOL012C, strain htz1 1.21 | S. cerevisiae deletion strains, locus YOL147C, strain pex11, hits give low values 0.99 | S. cerevisiae deletion strains, locus YOR001W, strain rrp6, hits give low values 0.989 | S. cerevisiae deletion strains, locus YOR061W, strain CKA2, hits give low values 0.962 | S. cerevisiae deletion strains, locus YOR069W, strain VPS5, hits give low values 0.996 | S. cerevisiae deletion strains, locus YOR070C, strain gyp1, hits give low values 0.999 | S. cerevisiae deletion strains, locus YOR080W, strain dia2, hits give low values 0.994 | S. cerevisiae deletion strains, locus YOR083W, strain WHI5 (second series), hits give low values 1.01 | S. cerevisiae deletion strains, locus YOR083W, strain WHI5, hits give low values 1 | S. cerevisiae deletion strains, locus YOR106W, strain vam3, hits give low values 0.985 | S. cerevisiae deletion strains, locus YOR136W, strain idh2, hits give low values 0.988 | S. cerevisiae deletion strains, locus YOR144C, strain elg1, hits give low values 0.992 | S. cerevisiae deletion strains, locus YOR184W, strain ser1, hits give low values 0.99 | S. cerevisiae deletion strains, locus YOR231W, strain MKK1, hits give low values 1.02 | S. cerevisiae deletion strains, locus YOR265W, strain rbl2, hits give low values 1.01 | S. cerevisiae deletion strains, locus YOR270C, strain vph1, hits give low values 0.979 | S. cerevisiae deletion strains, locus YOR290C, strain snf2, hits give low values 1.01 | S. cerevisiae deletion strains, locus YOR316C, strain cot1, hits give low values 0.995 | S. cerevisiae deletion strains, locus YPL051W, strain arl3, hits give low values 1.02 | S. cerevisiae deletion strains, locus YPL078C, strain atp4, hits give low values 1 | S. cerevisiae deletion strains, locus YPL106C, strain sse1, hits give low values 0.977 | S. cerevisiae deletion strains, locus YPL240C, strain hsp82, hits give low values 1 | S. cerevisiae deletion strains, locus YPL241C, strain CIN2, hits give low values 0.997 | S. cerevisiae deletion strains, locus YPL256C, strain CLN2, hits give low values 0.969 | S. cerevisiae deletion strains, locus YPR119W, strain clb2, hits give low values 0.981 | S. cerevisiae deletion strains, locus YPR141C, strain kar3, hits give low values 0.976 | S. cerevisiae deletion strains, locus YPR163C, strain tif3, hits give low values 0.986 | S. cerevisiae deletion strains, locus YPR167C, strain met16, hits give low values 0.989 | S. cerevisiae deletion strains, strain wtn01, hits give low values 1 | S. cerevisiae strains, strain wild type, hits give low values 0.995

— PubChem BioAssay AID1159580 (chemical genetic matrix, 2015)
